# sEH inhibitor: soluble epoxide hydrolase (human) inhibition | P34913 | recombinant human sEH enzymatic activity assay | inhibition, % at 2 µM | actives 0.34% (n = 91,000) | AID 707; in the data active means inhibition above about 80%
# CYP2C9 inh: inhibitors of human CYP2C9. actives 20% (n = 96,000). CYP2C9 Supersomes, luciferin-H conversion, luminescence. P11712. inhibition, % at 5 µM;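 active means blocking of liver enzyme CYP2C9 beyond about 50% at 5 µM, limit read from the data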
# CYP2C19 activ: activators of human cytochrome P450 2C19; recombinant CYP2C19, luciferin-H EGE luminescence; active compounds read high; 0 = fully inhibited enzyme, 1 = untreated enzyme; activation factor at 5 µM; 96,000 tested, under 10 active; AID 1025;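 active means activation factor of at least 2 at 5 µM in the primary screen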;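 further: 0 = wells with 2.5 mM tranylcypromine and 1 = vehicle-only wells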
# Target sequence (P33261 whole entry, looked up): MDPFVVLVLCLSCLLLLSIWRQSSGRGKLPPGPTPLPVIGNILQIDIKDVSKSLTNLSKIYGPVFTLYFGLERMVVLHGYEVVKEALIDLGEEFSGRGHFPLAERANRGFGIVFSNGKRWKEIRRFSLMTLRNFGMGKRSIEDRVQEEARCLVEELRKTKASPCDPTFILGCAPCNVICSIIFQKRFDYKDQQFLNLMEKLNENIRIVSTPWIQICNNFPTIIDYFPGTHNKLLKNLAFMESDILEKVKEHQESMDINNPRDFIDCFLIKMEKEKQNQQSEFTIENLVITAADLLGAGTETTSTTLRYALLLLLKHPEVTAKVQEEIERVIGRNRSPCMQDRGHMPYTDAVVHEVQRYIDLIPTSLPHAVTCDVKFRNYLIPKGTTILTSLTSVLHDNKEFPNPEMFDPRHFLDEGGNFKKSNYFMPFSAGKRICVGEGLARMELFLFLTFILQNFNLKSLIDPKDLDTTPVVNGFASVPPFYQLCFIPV
# sEH activator: increases human soluble epoxide hydrolase activity | P34913 | purified human sEH enzymatic activity, activator screen | activation, % at 2 µM | actives 0.04% (n = 91,000); in the data active means activation above about 37%
# CYP2C9 act: increases human cytochrome P450 2C9 activity | recombinant CYP2C9, luciferin-H conversion, luminescence; active compounds read high; factor 1 = untreated enzyme, 0 = blocked | activation factor at 5 µM | actives 1.4% (n = 96,000) | AID 1024;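 active means activation factor of 2 or more for CYP2C9 at a 5 µM dose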;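 further: 0 = sulfaphenazole-blocked wells and 1 = vehicle-only wells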
# CYP2C19 inhib: human CYP2C19 inhibition; AID 778; actives 21% (n = 96,000); P33261; inhibition, % at 5 µM; CYP2C19 Supersomes, luciferin-H EGE luminescence, 30 min;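 active means CYP2C19 inhibition above a set limit at 5 µM in the primary screen, cut at about 50% in these data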;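 further: plate controls were negative control wells for no effect and 2.5 mM tranylcypromine positive control for full effect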
# * marks the source's active call; other numbers are inactive results; x = no result given. Only some compounds are listed: those with a hit (about 27% of all), similar ones and a draw of the others.
SMILES,sEH inhibitor,CYP2C9 inh,CYP2C19 activ,sEH activator,CYP2C9 act,CYP2C19 inhib
NC(=O)CSc1nc2scc(-c3ccco3)c2c(=O)n1-c1ccccc1,x,38.5,0.9,x,0.6,13.9
O=C(O)c1cc2cccc(S(=O)(=O)N3CCOCC3)c2cc1O,-14.3,1.9,1,14.2,1,0.0
CS(=O)(=O)N(CC(=O)NCc1cccnc1)Cc1ccc(Cl)cc1,-1.7,53.7*,0,-0.2,0.5,97.0*
Cc1sc(NC(=O)c2ccco2)c(C(c2cccnc2)N2CCN(C)CC2)c1C (stereo not given),x,22.8,0.9,x,0.8,8.6
CCc1nc(SCC(=O)c2ccc3c(c2)OCCO3)c2ccccc2n1,9.7,17.3,0.9,-8.1,0.8,14.6
Cc1cc(C(F)(F)F)nc(NCc2cccnc2)n1,-7.6,x,x,5.5,x,x
CC1=C(CC(=O)c2ccc(Cl)cc2)C(=O)c2ccccc2C1=O,-3.1,44.3,0.5,6.1,0.6,50.8*
CCn1c(=O)cc(C(=O)OC)sc1=Nc1ccc(F)c(F)c1,-18.3,75.0*,0,15.2,0.3,98.5*
CCOC(=O)C(C(=O)NCc1cccc(OC)c1)c1ncc(C(F)(F)F)cc1Cl (stereo not given),6.5,9.7,0.8,-6.1,0.9,18.9
O=C(CS(=O)(=O)Cc1ccccc1)Nc1ncccn1,-3.5,4.6,0.9,3.6,1,13.2
Nc1nc(-c2c[nH]c3ccccc23)cs1,1.8,30.8,0.6,-2.2,0.7,42.2
COc1ccc(OC)c(C2=NOC(C(=O)Nc3ccccc3SC)C2)c1 (stereo not given),-0.3,-33.4,0.1,-0.4,1.3,86.4*
CC(C)c1cc(NCC2CCCO2)n2c(nc3ccccc32)c1C#N (stereo not given),-7.9,73.4*,1,10.0,0.3,-0.3
COC(=O)NCC(c1cccnc1)N1CCOCC1 (stereo not given),6.0,x,x,-6.9,x,x
COc1ccccc1Oc1nc2c(c(=O)n(Cc3ccccc3F)c(=O)n2C)n1C,6.5,-9.7,0.4,-8.8,1.1,59.7*
Cc1[nH]nc2c1/C(=N/O)CC(c1ccccc1)C2 (stereo not given),-11.9,44.7,0.3,13.3,0.6,73.6*
O=C(O)CCc1ccc(S(=O)(=O)N2CCOCC2)cc1,2.9,4.0,1,-0.3,1,3.6
CCN(N=Nc1cccc([N+](=O)[O-])c1)c1cccc([N+](=O)[O-])c1,8.4,57.7*,0.7,-11.0,0.4,30.6
COc1ccc(C2OC(=O)CC2C(=O)NC2CCCCCC2)cc1OC (stereo not given),-17.1,20.7,0.9,20.6,0.8,9.5
C=CCNc1nc(-c2ccccc2)nc(-n2ccnc2)n1,4.1,46.2,0.7,-2.6,0.5,34.7
COC(=O)NC1CSCC1OC(=O)CN1C(=O)c2ccccc2C1=O (stereo not given),x,0.3,0.7,x,1,31.8
C=CCSc1nc(N)c(C#N)c(-c2ccc(C)cc2)c1C#N,-11.8,63.4*,0.6,11.8,0.4,43.3
O=C(CSc1nc2scc(-c3ccco3)c2c(=O)n1-c1ccccc1)N1CCOCC1,1.5,21.4,0.9,1.5,0.8,12.9
Cn1c(C(=O)NC2CCCCC2)cc2sccc21,2.2,17.5,0.4,-2.7,0.8,55.1*
N#CC1=C(N2CCCCC2)c2cc3c(n2C1=O)CCCC3,-13.2,45.9,0.5,12.8,0.5,45.1
COc1ccccc1N1CCN(CC(=O)c2c(C)[nH]c3ccccc23)CC1,x,-84.7,0.1,x,1.8,86.8*
C=CCn1c(CCCNC(=O)CCC)nc2ccccc21,-3.5,x,x,3.8,x,x
O=C1C(Nc2cccc(O)c2)=C(N2CCCCC2)C(=O)c2ccccc21,1.3,61.7*,0.6,-0.6,0.4,38.7
CC(=O)c1ccc(OCC(O)CN2CCN(CCO)CC2)cc1 (stereo not given),-13.8,22.7,1.1,12.7,0.8,-5.9
CCn1c(SCC(=O)N2CCOCC2)nc2sc3c(c2c1=O)CCCC3,x,65.6*,0.6,x,0.3,37.6
